What follows are molecules tested on HepG2 (assay: GSK_TCMDC: Percent inhibition of human HepG2 cell line. Test compounds present at 10uM.).
Assay type: functional

| SMILES | Inhibition [%] |
| --- | --- |
| CC(C)CCNC(=O)C1Cc2c([nH]c3ccc(Br)cc23)C2(CCN(Cc3ccccc3)CC2)N1 (stereo not given) | 100 |
| COc1ccc(Br)cc1/C=C/C(=O)Nc1cccc(C2CCCN(C)C2)c1.O=CO (stereo not given) | 12 |
| O=S(=O)(Nc1cccc(CCN2CCC(N3CCCCC3)CC2)c1)c1ccccc1C(F)(F)F | 21 |
| COc1cc(NC(=O)c2sc(-c3ccc(Cl)cc3)cc2NC(=O)CN2CC[C@@H](O)C2)ccc1OCCN1CCCC1 | 56 |
| COC(=O)c1ccc(CCCNCC(O)c2cccc(C(F)(F)F)c2)cc1 (stereo not given) | 0 |
| COc1cc(OC)cc(-c2nn(-c3ccc([N+](=O)[O-])cc3Cl)c(=S)n2Cc2ccco2)c1 | 15 |
| O=C(Nc1cccc(C(F)(F)F)c1)c1cccc(S(=O)(=O)NCC2CCCN(CC3CCCCC3)C2)c1.O=C(O)C(F)(F)F (stereo not given) | 17 |
| NCCNc1ccnc2cc(Cl)ccc12 | 9 |
| CC(C)(C)COc1ccc2c(N)n[nH]c2c1.Cl | 31 |
| CN(C)/C(=N/C(=N)Nc1ccc(Cl)cc1)NCCCCCCN/C(=N\C(=N)Nc1ccc(Cl)cc1)N(C)C | 11 |
| COC(=O)c1ccc2[nH]cc(C3CCN(CCC4CCN(C(=O)/C=C/c5ccc(Cl)c(Cl)c5)CC4)CC3)c2c1 | 24 |
| N=C(NCCCCCCCCNC(=N)Nc1ccc(Cl)cc1)Nc1ccc(Cl)cc1 | 10 |
| O=C(/C=C/c1ccc(Cl)c(Cl)c1)NCCCCN1CCC(c2c[nH]c3ccccc23)CC1 | 57 |
| COc1ccc(F)cc1-c1ccccc1CNC(=O)CN(C)S(=O)(=O)c1cc(C)cc(Cl)c1C | 0 |
| Nc1c2ccccc2nc2ccc(Cl)cc12 | 55 |
| CCCCN(CCCC)CCNC(=O)c1cc(OC(F)(F)F)ccc1O | 8 |
| CCOC(=O)c1ccc(NC(=O)Nc2cccc(-c3cccc(-c4nc5ccccc5[nH]4)c3)c2)cc1 | 76 |
| c1nc2nc3c(c(Nc4ccc5c(c4)CCC5)n2n1)CCC3 | 0 |
| COc1cc(Cc2c(C)nc3nc(N)nc(N)c3c2C)c(Br)c(OC)c1OC.Cl | 44 |
| COc1ccc(Nc2nccc(N3CCC(NC(=O)Nc4cc(C)ccc4C)C3)n2)cc1 (stereo not given) | 10 |

| SMILES | Inhibition [%] |
| --- | --- |
| Cl.NC1(C(=O)O)Cc2ccc(Cl)cc2C1 (stereo not given) | 0 |
| Cc1cccc(CNc2nc(C)cc(NCCC(=O)Nc3ccccc3)n2)c1.O=C(O)C(F)(F)F | 15 |
| Cc1cc(C=C2SC(=Nc3ccccc3)N(C3CCCC3)C2=O)c(C)n1-c1ccc(Cl)cc1 | 0 |
| COc1ccc(CCn2c(=N)c(C(=O)NCc3ccc(C)cc3)cc3c(=O)n4ccccc4nc32)cc1 | 13 |
| CCCN1CCN(CCCCNc2c3ccccc3nc3ccccc23)CC1.Cl | 34 |
| CCCCCCc1cc(Oc2c(I)cc(C[C@H](N)C(=O)O)cc2I)ccc1O | 0 |
| O=S(=O)(c1csc2ccccc12)N(CCC(O)(C(F)(F)F)C(F)(F)F)Cc1cccc(O)c1 | 0 |
| COc1ccc(CN2CCCN(Cc3cccc(C(=O)Nc4ccc(C(C)(C)C)cc4)c3)CC2)cc1.O=C(O)C(F)(F)F | 46 |
| CCN1C(=O)C(CC(=O)Nc2cccc(Cl)c2)N(Cc2ccc(OC)c(OC)c2)C1=S (stereo not given) | 13 |
| CCOc1cc(C)ccc1C1CCN(CCCCNC(=O)c2ccc(-c3ccc(Cl)cn3)cc2)CC1.Cl | 19 |
| CCc1c[nH]c2c(N(c3ccccc3)S(C)(=O)=O)cc(C(=O)N[C@@H](Cc3ccccc3)[C@H](O)CNCc3cccc(C(F)(F)F)c3)cc12.O=CO | 20 |
| COc1ccc2nccc(CCC3(O)CCC(NCc4cc5c(cc4F)SCC(=O)N5)CC3)c2c1 (stereo not given) | 9 |
| Cc1ccccc1CNc1noc(-c2c(F)cccc2Cl)n1 | 14 |
| Cc1ccc(NC(=O)Nc2ccc(I)c(OCCN(C)C)c2)cc1Cl | 11 |
| O=C(Nc1cc(Cl)ccc1-n1cncn1)C1(c2ccccc2)CC1 | 3 |
| Cn1cc(C2CCN(CCCCCNC(=O)/C=C/c3ccc(Cl)c(Cl)c3)CC2)c2cc(O)ccc21 | 11 |
| CCOC(=O)c1[nH]c2cc(Cl)cc(Cl)c2c1/C=C/C(=O)Nc1ccc(-c2cnc(NC(C)=O)[nH]2)cc1 | 45 |
| CC(=O)c1c(Cc2ccccc2Cl)c[nH]c1C | 0 |
| Cc1cccc2nc(-c3ccc(-c4ccc(NC(=O)Nc5ccc(Cl)c(Cl)c5)cc4)cc3)[nH]c12 | 37 |
| Br.CC[C@H]1CN2CCc3cc(OC)c(OC)cc3[C@@H]2C[C@@H]1CC1=NCCc2c1[nH]c1ccc(OCc3ccccc3)cc21 | 57 |

From ChEMBL document CHEMBL1157539, “Thousands of chemical starting points for antimalarial lead identification” (Nature, 2010)
